Experimental data: PMC7819943, “Rice protein-binding microarrays: a tool to detect cis-acting elements near promoter regions in rice”
The full ranking holds about 68,000 sequences; the median of “fluorescence intensity (a.u.)” is about 9,100, and the highest 2% start at about 16,000. What follows is part of a selection rich in the highest values, with near analogues and random picks from the rest.

biological target: OsWRKY34 (Oryza sativa, UniProt Q0JBA9 1-250); experiment: protein-binding microarray (RPBM); PBS, 2% BSA, 51.3 ng/ul salmon testes DNA, 50 uM zinc acetate, 200 nM TF, 25 C, 1 h; high values mean tight binding; conditions: protein: recombinant; tags: N-terminal polyhistidine and DsRed monomer fusion (pET32a); label: CyDye5-dUTP incorporated in the synthesized complementary strand; 3' TTTTT single-stranded linker to array surface; dsDNA, one strand shown
Outline: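 Binding signal is reported as fluorescence intensity per feature (arbitrary units) from an Axon 4000B scanner. Incubation used 200 nM of each Ni–NTA-purified, N-terminally polyhistidine- and DsRed-fused transcription factor from E. coli BL21-CodonPlus on a double-stranded custom Agilent array for 1 h at 25 °C, with 50 µM zinc acetate in the buffer, followed by washing.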

Chain of OsWRKY34 (Q0JBA9 entry or part of it): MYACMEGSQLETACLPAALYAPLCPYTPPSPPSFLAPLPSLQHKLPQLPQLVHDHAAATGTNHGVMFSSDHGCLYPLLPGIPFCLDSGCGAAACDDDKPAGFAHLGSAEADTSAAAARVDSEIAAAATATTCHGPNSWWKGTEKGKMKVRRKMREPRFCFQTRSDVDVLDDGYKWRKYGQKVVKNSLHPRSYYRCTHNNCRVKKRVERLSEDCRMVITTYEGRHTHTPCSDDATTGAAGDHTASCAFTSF

| Sequence | binding signal |
| --- | --- |
| AGATGGTGTTTGGATGGGAGGGATTTATTTTAGTCCCTCTCGGAGTCACCTAGTGCAG | 10200 fluorescence intensity (a.u.) |
| CTTGGAGGTGGTTCAGGTGGAGGCGGCGGTCTCGGAGGTGCGGAGTCACCTAGTGCAG | 9240 fluorescence intensity (a.u.) |
| TCACCCACCTGTTGACTACCATCACCACTCCTCGTCTGGACGGAGTCACCTAGTGCAG | 8590 fluorescence intensity (a.u.) |
| AGGAGGGCGGAGGAGGTGGTGGTGGTGGTGGTGGAGAGAGCGGAGTCACCTAGTGCAG | 25700 fluorescence intensity (a.u.) |
| GTGGAGTTGCTTTCTCCTCCTCCTTGTTTGGGTTGGGTGCCGGAGTCACCTAGTGCAG | 11900 fluorescence intensity (a.u.) |
| CTTCACTCTTGATTCAAAAGGTTTTATTTTTTTTTCTGGTCGGAGTCACCTAGTGCAG | 8530 fluorescence intensity (a.u.) |
| GGTTTCTTGGATTGGGCTGTGGCTGGCGTTGGTCGGAGGACGGAGTCACCTAGTGCAG | 19100 fluorescence intensity (a.u.) |
| AATCTGACTGAAGTATGTACTTTGTGTTGACCAATTTGGCCGGAGTCACCTAGTGCAG | 10200 fluorescence intensity (a.u.) |
| CAATTTGGCATTTGGCATTTGCTAGTCTATAGTAGCAAATCGGAGTCACCTAGTGCAG | 8130 fluorescence intensity (a.u.) |
| TACATGTCTTAGAGCTACACATCTCTGATTTTTTTTTACACGGAGTCACCTAGTGCAG | 8950 fluorescence intensity (a.u.) |
| GGTGAAGCTCTGCGCTGACACGTTGATGCAGCGGAGCACGCGGAGTCACCTAGTGCAG | 18900 fluorescence intensity (a.u.) |
| CTCCGGGGAATATCTATGGGTCTTGTGGGTGTAGGGAGGACGGAGTCACCTAGTGCAG | 8770 fluorescence intensity (a.u.) |
| ATCACTTTATGCGCACTTTTCTTTGACGCCTTCCACAATTCGGAGTCACCTAGTGCAG | 9560 fluorescence intensity (a.u.) |
| CGTACCTTCTCTGTTGAATCTCCTGTTCGCTTTTCTGTTACGGAGTCACCTAGTGCAG | 9160 fluorescence intensity (a.u.) |
| GTCATCCTCTCCATCCCCTCGTCGTCGTCCGCTCGCCTCTCGGAGTCACCTAGTGCAG | 8250 fluorescence intensity (a.u.) |
| ACTTCTTGCTGATCTTCTTGGACTGCTTTTGCACCTTCTTCGGAGTCACCTAGTGCAG | 9360 fluorescence intensity (a.u.) |
| ACTCTTTACTCTTTCTTTTCTTCTTTCTTTTTTGGCGGGGCGGAGTCACCTAGTGCAG | 21200 fluorescence intensity (a.u.) |
| CCGTGGGCCAGACCTTTTTCTTCGACGCTAGACCTGACTACGGAGTCACCTAGTGCAG | 9780 fluorescence intensity (a.u.) |
| TGTTCTTGAGTTGCTTATATATGGCCTTCTAGCTCAGCTCCGGAGTCACCTAGTGCAG | 8540 fluorescence intensity (a.u.) |
| TGATATGTTGGTGAATGGTAATTTTTTGGGTTGATATATTCGGAGTCACCTAGTGCAG | 11200 fluorescence intensity (a.u.) |
| ATTGGGCTGGAATGAGATTCACGGGAGGGTAACTGGCGGTCGGAGTCACCTAGTGCAG | 12300 fluorescence intensity (a.u.) |
| CGATCGATCGATCGCGCGCCTCCGCCTATAAATTCTTGCCCGGAGTCACCTAGTGCAG | 8230 fluorescence intensity (a.u.) |
| ATCGGGGTTGTTGTTTTTGTAGCTGCTTAAGCTTTTTATTCGGAGTCACCTAGTGCAG | 14100 fluorescence intensity (a.u.) |

| Sequence | binding signal |
| --- | --- |
| GGGGATCAGGAGGGATGGGGATTGGGGAGACGAGTGGATGCGGAGTCACCTAGTGCAG | 8330 fluorescence intensity (a.u.) |
| ATAATATATAATCAAACAAAAAAATGGACTATAATCTCTCCGGAGTCACCTAGTGCAG | 64400 fluorescence intensity (a.u.) |
| CCTTGGCAGTGGGGCGGAGGGGCGGTGTCGGTGCTGGCGGCGGAGTCACCTAGTGCAG | 13800 fluorescence intensity (a.u.) |
| TCCCTCGGTCCCATCGTATATATATATACCGTATGTCCCGCGGAGTCACCTAGTGCAG | 9470 fluorescence intensity (a.u.) |
| GCCAAACGCGCCAGATCCGCGCCTCCTCCACTCACACGCGCGGAGTCACCTAGTGCAG | 8910 fluorescence intensity (a.u.) |
| CGGCGCGGCGGAAGGAGGAGGGGTGGTGGATTCGTAGGGGCGGAGTCACCTAGTGCAG | 14600 fluorescence intensity (a.u.) |
| AGATGATGTCATTGACCATACAAGTTGAAAATAGGAGCAACGGAGTCACCTAGTGCAG | 63300 fluorescence intensity (a.u.) |
| CTGATTATACCATTGTTTTCGTTGCAACTAAATCTTGATACGGAGTCACCTAGTGCAG | 9280 fluorescence intensity (a.u.) |
| CTTGCGGTTCATTTGGGGTTGGTTGGTTCTAGGGTACTGTCGGAGTCACCTAGTGCAG | 16700 fluorescence intensity (a.u.) |
| TCTGTCTATCCTTTGTAAAGTCACTTGCCCTTGCATTACTCGGAGTCACCTAGTGCAG | 16500 fluorescence intensity (a.u.) |
| ATTTCCAAGCTCTCTTTGCAGTTACTCCTCGGTGTGCTCCCGGAGTCACCTAGTGCAG | 8250 fluorescence intensity (a.u.) |
| GTGGAGGTCGGGGTCGGGGAGGATGAGGAGGAGGGTGTGGCGGAGTCACCTAGTGCAG | 10100 fluorescence intensity (a.u.) |
| AGCACCTACGGCGGCGTCTTCTCCTACTGCCTACCGCCGACGGAGTCACCTAGTGCAG | 9000 fluorescence intensity (a.u.) |
| CCACGACACCGCTTCCAGCCCACGCAACCCTCGAACAATGCGGAGTCACCTAGTGCAG | 8170 fluorescence intensity (a.u.) |
| ACTTGATGTTCTTTCGTTCTTTCCTGCGAAAACGTCAGGCCGGAGTCACCTAGTGCAG | 25600 fluorescence intensity (a.u.) |
| GTGAAGCGATCTGTATTGGTGGAGGGGAGGGGAGGGGATGCGGAGTCACCTAGTGCAG | 24000 fluorescence intensity (a.u.) |
| GAAGCCATATCATCTTAATTGTTTTTAGCTCTTCTCTCATCGGAGTCACCTAGTGCAG | 10300 fluorescence intensity (a.u.) |
| GGGTCAGAGGGTAGGTTATTGTTGGGTAGGTGTGGAATTGCGGAGTCACCTAGTGCAG | 9800 fluorescence intensity (a.u.) |
| TGTCCTTTGTTGTGGTGTGGTGGTGGGCATCTGGACCGTTCGGAGTCACCTAGTGCAG | 29700 fluorescence intensity (a.u.) |
| TAGTGGTGGTCTTGATTCCTGACATAGCAGACGCATCTGACGGAGTCACCTAGTGCAG | 10500 fluorescence intensity (a.u.) |
| GTCACCGTCTCGTCTCCGTCTCCGCCGCTCGTCGTCGACCCGGAGTCACCTAGTGCAG | 12600 fluorescence intensity (a.u.) |
| CGTATCTGCTCTGTTTTTCATCTCCTGTCATTTGTCTAAACGGAGTCACCTAGTGCAG | 18500 fluorescence intensity (a.u.) |
| TCCTCTGGCTTTCTTTTCCCATTTCGTCTCTTGTTTGTTTCGGAGTCACCTAGTGCAG | 9160 fluorescence intensity (a.u.) |
